Screening data from PubChem BioAssay.
FMDV inh = blocks foot and mouth disease virus. FMDV antiviral cell-based qHTS. AID 1159524. Potency, µM (top dose mostly 57.9 µM), for inactives: top-dose activity change, negative = inhibition, actives largely listed as inhibitors. 410,000 tested, 1.2% active; calls by dose curve; tested in HEK293T cells; note: read-out not given here; potency is the fitted concentration of half-maximal effect; nearly all actives have a fitted effect of over 45% in size
HCMV inh = inhibitors of human cytomegalovirus; HFF cells, HCMV-luciferase reporter, 72 h; stronger effect = lower value; activity change, negative = inhibition, % at 57.5 µM; 410,000 tested, 4.5% active; AID 1259415; in the data active = activity change below about -60%; inconclusive = no clear call, values can overlap the other calls; inactive = above about -39%
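Human foreskin fibroblasts infected with luciferase-reporter HCMV at MOI 1 PFU/cell, compounds at two doses. Luciferase measured 72 h post infection; normalized to buffer-only basal and Salinomycin (10uM) controls.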
Lassa entry inh = inhibitors of Lassa virus binding or cell entry; Lassa virus pseudotype entry inhibition, cell reporter; Potency, µM (series often up to 37.9 µM), without a hit: top-dose activity change, negative = inhibition, usual class: inhibitors; 300,000 tested, 1.2% active; AID 540256; calls by dose curve; tested in HEK293 cells; note: potency is the fitted concentration of half-maximal effect; nearly all actives have a fitted effect of over 50% in size
VACV Venus inh = vaccinia inhibition (Venus reporter) | 330,000 tested, 0.46% active | Vaccinia virus Venus reporter expression, fluorescence | AID 720580 | Potency, µM (series often up to 36.5 µM), for inactives: top-dose activity change, negative = inhibition, actives largely listed as inhibitors; calls by dose curve; tested in A549 cells; note: potency is the fitted concentration of half-maximal effect; nearly all actives have a fitted effect of over 30% in size
Marburg entry inh = Marburg virus entry inhibition. 300,000 tested, 1.8% active. Marburg virus pseudotyped entry inhibition, cell reporter. Potency, µM (doses to about 37.8 µM), for the others: at the highest dose activity change, negative = inhibition, usual class: inhibitors; calls by dose curve; tested in HEK293 cells; note: potency is the fitted concentration of half-maximal effect
Vaccinia mCherry = inhibitors of vaccinia virus infection (mCherry reporter signal) | Vaccinia virus mCherry reporter infection, fluorescence | Potency, µM (top dose mostly 36.5 µM), for the others: top-dose activity change, negative = inhibition, hits mostly inhibitors | 310,000 tested, 0.63% active | AID 720579; calls by dose curve; tested in A549 cells; note: potency is the fitted concentration of half-maximal effect; nearly all actives have a fitted effect of over 35% in size
* = called active by the depositor; i = inactive; ? = inconclusive; / = no result shown; + = active, no number; [ ] = dose if it differs, or a comment. Shown are actives, neighbours in structure and some others; about 6.5% of the full set was active somewhere. % is set by controls: 0 for no effect and ±100 for the full control effect.

SMILES	FMDV inh	HCMV inh	Lassa entry inh	VACV Venus inh	Marburg entry inh	Vaccinia mCherry
CCOc1ccc(NC(=S)N(CCCN2CCOCC2)Cc2cn(C)c3ccccc23)cc1	4%	-92*	-13%	-24%	?	-36%
COc1ccc(NC(=O)CSc2nc(N)c(C(=O)Nc3ccc(N(C)C)cc3)s2)cc1	8%	/	-19%	?	?	/
COc1ccc(NC(=O)NC(=O)c2ccccc2)cc1	80%	34	/	/	/	/
O=C(c1ccc2c(=O)n(CCc3ccccc3)c(=O)[nH]c2c1)N1CCN(c2ccc(Cl)cc2)CC1	16µM*	-30	?	-30%	?	-28%
CCOC(=O)C1CCCN(Cc2nc(N)nc(Nc3ccc(Cl)cc3)n2)C1 (stereo not drawn)	28µM*	?	-8%	-23%	7.1µM*	-21%
CCn1c(=O)c([N+](=O)[O-])c(N2CCN(Cc3ccc4c(c3)OCO4)CC2)c2ccccc21	32µM*	-64*	?	?	?	-24%
Cc1ccc(S(=O)(=O)N2c3ccccc3OC(C(=O)OC(C)(C)C)(C(=O)OC(C)(C)C)C2CC(=O)c2ccccc2)cc1 (stereo not drawn)	-7%	-23	/	14%	/	-15%
COCCCNC(=O)c1cnn(-c2ccccc2Cl)c1C1CCN(C(=O)OC(C)(C)C)CC1	-5%	+	?	-2%	/	-11%
CC(=O)C1=C(O)C(=O)N(c2ccc(F)cc2)C1c1ccc(C)cc1 (stereo not drawn)	6%	-69*	0%[46.1 µM]	1%	6%[46.1 µM]	-4%
O=C1CC(c2ccc(F)cc2)Cc2nc(N3CCN(c4ccccc4)CC3)ncc21 (stereo not drawn)	?	-1	-1%	-15%	15%	/
CC(=O)Nc1ccccc1-c1nc(CNC(=O)c2cccc(-n3cccn3)c2)c(C)o1	?	/	/	-5%	/	-10%
CCOC(=O)C1CCN(c2ncnc3c2nnn3C)CC1	1%	6	-3%[46.1 µM]	-11%	/	-21%
CC1CCCC(C)N1C(=O)c1ccccc1Nc1ccc(SC(F)F)cc1 (stereo not drawn)	-27%	-20	?	/	12µM*	/
CCN(CC)c1ccc(C=Nc2cccc(S(=O)(=O)N3CCOCC3)c2)c(O)c1	6%	6	13%	-17%	9%	-19%
COc1ccc(CN(C(=O)CSc2nnc(-c3ccccc3C)o2)c2ccc(F)cc2)cc1	?	-75*	-17%	-10%	?	/
COc1ccccc1CCNC(=O)c1c(N)[nH]c(C(=O)c2ccccc2)c1-c1ccc(Br)cc1	-7%	-25	/	-18%	/	-14%
Cc1nnc(-c2ccc(N3CCOCC3)c([N+](=O)[O-])c2)o1	19%	/	/	/	/	/
CC(C)n1cnc2c(Nc3cccc(Cl)c3)nc(NCCCO)nc21	23%	93	/	10µM*	/	?
CC(=O)C1CCC2C3CCC4CC(O)CCC4(C)C3CCC12C (stereo not drawn)	?	-4	/	-18%	/	-3%
CCC(C)C(CO)NCCCn1ccc(NC(=O)OCc2ccccc2)nc1=O (stereo not drawn)	-24%	-25	/	-7%	/	-27%
Cc1ccccc1NC(=O)CSc1nc2ccccc2c2nc(CCn3c(C)nc4ccccc43)nn12	?	-4	1%[46.1 µM]	?	/	?
COc1nc(C)ccc1-c1noc(-c2ccccn2)n1	-40%	71	8.2µM*	/	?	/
COCC(C)NC(=O)CSc1nnc(-c2cccc(S(=O)(=O)N3CCCCC3)c2)o1 (stereo not drawn)	2%	4	-6%	-5%	?	i
COc1ccc(/C=C/C(=O)c2c(O)n(CCC3=CCCCC3)c(=O)[nH]c2=O)cc1	35µM*	-39	?	-6%	?	-10%
c1ccc(-c2nnc(-c3ccccn3)nn2)nc1	?	66	/	-9%	/	?
SMILES	FMDV inh	HCMV inh	Lassa entry inh	VACV Venus inh	Marburg entry inh	Vaccinia mCherry
N#Cc1c(N2CCN(C(=O)c3ccco3)CC2)nc(-c2ccccc2)c2c1CCCC2	?	-78*	?	?	?	?
Cn1cc(Cl)cc1-c1ncc(Cc2c[nH]c(N)[n+]2C)o1	/	-12	/	/	/	/
CN(C(=O)COC(=O)c1cccc(S(=O)(=O)N(C)c2ccccc2)c1)C1CCCCC1	?	-12	/	/	/	/
O=C(Nc1ccc(OC(F)F)c(Cl)c1)C(c1ccccc1)c1ccccc1	40µM*	-30	/	/	/	/
Cc1ccc(Cn2c(C(=O)O)c(CNCCc3ccco3)c3ccc(C)cc32)cc1	7%	49	-6%[46.1 µM]	-2%	/	14%
O=C(C1=C(C(=O)N(C2CCCCC2)C2CCCCC2)CCCC1)N1CCCCC1	/	/	/	/	-9%	/
COc1ccc(CNC(=O)O[C@H]2CC[C@@]34CCCN3C(=O)CCC[C@H]4[C@H]2Cc2ccccc2)cc1	/	7	/	/	/	/
CC(=O)Nc1ccc(NC(=O)c2ccccc2CCc2ccccc2)cc1	-20%	?	10µM*	4%	?	i
O=c1cc(-c2ccccc2F)oc2ccccc12	39%	53	-6%	/	17%	/
COC(=O)c1cccc(CN2C(=O)C(C)Sc3ccc(C(C)=O)cc32)c1 (stereo not drawn)	-4%	35	/	-3%	/	-10%
CCN1CCN(c2cc(C)c3cc(NC(=O)/C=C/c4cccc(OC)c4OC)ccc3n2)CC1	-12%	-100*	?	?	7.1µM*	?
CCc1ccccc1NC(=O)c1cnc2sc(N3CCOCC3)nn2c1=O	-29%	2	?	-7%	/	-8%
COc1ccc(C(NC(C)=O)c2ccc3cccnc3c2O)c(OC)c1 (stereo not drawn)	0%	/	6.3µM*	?	?	/
COc1ccc(C(C)=O)cc1CSc1nnc(Nc2ccccc2)s1	?	-70*	?	?	18µM*	-14%
C=Cc1cc(OC)c2c(c1)c(=O)oc1c2cc(OC)c2c(O)ccc(C3OC(C)C(O)C(C)(O)C3O)c21 (stereo not drawn)	?	-98*	0.4µM*	1µM*	?	?
CC(C)CC(=O)NN(C)c1nc(-c2ccccc2)nnc1C(F)(F)F	-5%	-9	?	-6%	-27%[46.1 µM]	-6%
CCC(C)NC(=O)c1ccc(NC(=O)C2=C(C)OCCS2)cc1 (stereo not drawn)	5%	-61*	?	-3%	-8%	-4%
COc1ccc2c(c1)CCC1[C@@H]2CCC2(C)[C@@H](NCCCCCCN3C(=O)C=CC3=O)CC[C@@H]12 (stereo partly drawn)	-8%	/	/	/	/	/
Cc1ccc(C(C#N)c2ccc3c(C(F)(F)F)cc(C(F)(F)F)nc3n2)cc1 (stereo not drawn)	?	-99*	?	-24%	-12%	?
